Compounds with a hit are over-represented: about 2.6% of the library has one in this group of screens.
TWEAK-Fn14 inh = TWEAK-Fn14 signaling inhibition; TWEAK-stimulated Fn14 reporter cells, luciferase luminescence, 8 h; 2% of 360,000 active; inhibition, % at 10 µM; in the data active = inhibition above about 50%
CF NFkB block = inhibitors of cystic fibrosis induced NF-kB. 0.86% of 360,000 active. inhibition, % at 5 µM. KKLEB NF-kB-GFP reporter, PAF-induced, GFP fluorescence overnight;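 active = at least 50% inhibition at 5 µM, scaled per plate between neutral and stimulator controls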;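 also: PAF is a Pseudomonas aeruginosa culture filtrate used as stimulus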
TROY signal inh = inhibitors of TROY-dependent NF-kB signaling | Q293 LMP1-TROYcd NF-kB luciferase reporter, 4 h | AID 1347056 | 0.98% of 360,000 active | inhibition, % at 10 µM;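 active = compounds whose plate-normalised and pattern-corrected inhibition of the luciferase reporter signal at the single screening dose is 50% or more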
EWS-Fli block = EWS/Fli transcriptional activity inhibition | A673 NR0B1-luciferase reporter, viability-normalised | inhibition, % at 12.6 µM | 0.67% of 350,000 active | AID 651661;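 active = mean inhibition of at least 50% after viability correction, with every replicate also passing that limit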;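 also: firefly luciferase signal divided by Alamar Blue viability fluorescence both relative to DMSO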
KKLEB tox = CF airway cell cytotoxicity counter-screen; KKLEB CF airway cells viability, ATPlite luminescence, overnight; active compounds read low; cells stimulated with P. aeruginosa culture filtrate; activity change (cytotoxicity), % at 5 µM; 0.36% of 360,000 active;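 active = corrected activity change at or below -50% at 5 µM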
LGR2 inh = Drosophila LGR2 receptor signaling inhibition | 0.35% of 380,000 active | HEK293 LGR2, CRE-luciferase, bursicon-stimulated, 4 h | inhibition, % at 9.99 µM;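 active = drop in luminescence signal, shown as inhibition above about 50% in the replicate tests, limit read from the data, passing the limit was not always enough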;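 also: agonist challenge used bursicon conditioned medium at about half maximal strength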
Large screens that a line does not name were inactive.

O=C(CSc1ccc(-c2ccccn2)nn1)c1ccc([N+](=O)[O-])cc1	none
Cc1ccc(C)c(-c2cc(C(=O)Nc3nccs3)c3ccccc3n2)c1	TWEAK-Fn14 inh 62.5 (no result: LGR2 inh)
O=C(NCCOc1ccccc1)c1ccc2c(c1)OCO2	TWEAK-Fn14 inh 93.8, TROY signal inh 63.3 (no result: EWS-Fli block, LGR2 inh)
CCC(=O)Nc1ccc(/C=C(\C(C)=O)C(=O)c2ccccc2)cc1	LGR2 inh 52
CC1CCc2nc(NC(=O)CSc3nc4ccccc4o3)sc2C1 (stereo not given)	TWEAK-Fn14 inh 93, TROY signal inh 86 (no result: EWS-Fli block, LGR2 inh)
COC1=CC(=O)C(O)=C(CCCCCCC/C=C/CCCCCCCC2=C(O)C(=O)C=C(OC)C2=O)C1=O	TWEAK-Fn14 inh 85.0, TROY signal inh 61.5 (no result: EWS-Fli block, LGR2 inh)
Cc1cc(C)nc(Nc2nc(-c3ccccc3)cs2)n1	TWEAK-Fn14 inh 63
Cc1ccnc(NC(=O)CCC(=O)c2cccs2)c1	TWEAK-Fn14 inh 92, TROY signal inh 68, EWS-Fli block 78, LGR2 inh 89
COC(=O)c1sccc1NC(=O)c1cc(-c2cccc(C)c2)nc2ccccc12	none (no result: EWS-Fli block, LGR2 inh)
CC(=O)N(C)C[C@@H]1Oc2cc(C#CC3CC3)ccc2S(=O)(=O)N([C@H](C)CO)C[C@@H]1C	none (no result: TWEAK-Fn14 inh, CF NFkB block, TROY signal inh, KKLEB tox)
O=C1c2ccccc2-c2nnc(-c3ccccc3)cc21	TWEAK-Fn14 inh 72 (no result: EWS-Fli block, LGR2 inh)
Fc1ccc(CSc2ncnc3scc(-c4ccccc4)c23)cc1	none (no result: LGR2 inh)
COc1ccc(CN(C)C[C@@H]2OCCCC[C@@H](C)Oc3ccc(NC(=O)CCCCCC(=O)Nc4ccccc4N)cc3C(=O)N([C@H](C)CO)C[C@@H]2C)cc1	none (no result: TWEAK-Fn14 inh, CF NFkB block, TROY signal inh, KKLEB tox)
Cc1ccc(C(=O)O/N=C(\N)c2ccccc2)c(Cl)c1	TWEAK-Fn14 inh 96, TROY signal inh 82, EWS-Fli block 75, LGR2 inh 97
OCCCNc1ncnc2sc3c(c12)CCN(Cc1ccccc1)C3	TWEAK-Fn14 inh 69
COc1cccc(Oc2nnnn2-c2ccccc2)c1	none (no result: EWS-Fli block)
O=C(Oc1c(-c2ccccc2)c(=O)n2c3c(cccc13)CC2)c1ccco1	none
CC(C)NC(=O)Nc1ccc2c(c1)C(=O)N([C@@H](C)CO)C[C@H](C)[C@@H](CN(C)C(=O)Nc1ccccc1)OCCCC[C@H](C)O2	none (no result: TWEAK-Fn14 inh, CF NFkB block, TROY signal inh, EWS-Fli block, KKLEB tox)
C[C@@H]1CN([C@@H](C)CO)C(=O)c2cc(NC(=O)C3CC3)ccc2O[C@@H]1CN(C)CC1CCCCC1	none (no result: TWEAK-Fn14 inh, CF NFkB block, TROY signal inh, KKLEB tox)
Cc1ccc(S(=O)(=O)/N=C2\C=C(Nc3ccc(O)cc3)C(=O)c3ccccc32)cc1	TWEAK-Fn14 inh 101, CF NFkB block 83, KKLEB tox -80 (no result: EWS-Fli block, LGR2 inh)
O=C(Nc1ccc(F)cc1)N1C[C@H]2[C@@H](c3ccccc31)[C@@H](CO)N2C(=O)c1cccnc1	none (no result: TWEAK-Fn14 inh, CF NFkB block, TROY signal inh, KKLEB tox)
CCOc1cc(/C=N/N=C(N)N)ccc1OCc1ccc(Cl)cc1	LGR2 inh 53
O=C(c1cccc(F)c1)N1CCCCN2[C@H](CO)[C@@H](c3ccc(C#CC4(O)CCCC4)cc3)[C@@H]2C1	none (no result: TWEAK-Fn14 inh, CF NFkB block, TROY signal inh, KKLEB tox)
COc1ccc(Cl)cc1C(=O)Nc1nc2ccccc2[nH]1	TWEAK-Fn14 inh 95, TROY signal inh 71, EWS-Fli block 72, KKLEB tox -52, LGR2 inh 79
CCC(=O)N1C[C@H]2[C@@H](c3ccccc31)[C@H](CO)N2C(=O)CC	none (no result: TWEAK-Fn14 inh, CF NFkB block, TROY signal inh, KKLEB tox)
C/C(=N\Nc1cc(N2CCOCC2)ncn1)c1ccccc1	none
C[C@@H]1CCCCO[C@@H](CN(C)C(=O)CCC(F)(F)F)[C@H](C)CN([C@@H](C)CO)C(=O)c2cc(NC(=O)Nc3ccccc3)ccc2O1	none (no result: TWEAK-Fn14 inh, CF NFkB block, TROY signal inh, KKLEB tox)
C/C=C/c1ccc([C@@H]2[C@H](CO)N(C(=O)C3CC3)C23CN(S(=O)(=O)CC)C3)cc1	none (no result: TWEAK-Fn14 inh, CF NFkB block, TROY signal inh, KKLEB tox)
Cc1cc(N/N=C/c2ccc(O)c(C)c2O)nc(-c2ccccc2O)n1	TWEAK-Fn14 inh 66, CF NFkB block 104, KKLEB tox -102 (no result: EWS-Fli block)
Cc1cc(O)c2c(-c3ccccc3)cc(=O)oc2c1	none (no result: EWS-Fli block, LGR2 inh)
CC(C)=NNc1nc(-c2ccccc2)cs1	none
COc1cccc(C(=O)O/N=C(\N)c2ccccn2)c1OC	TWEAK-Fn14 inh 81, LGR2 inh 69
Cc1cccc(OCC(=O)NC(=S)N2CCCc3ccccc32)c1	TWEAK-Fn14 inh 56
COc1ccc(NC(=O)CSc2nc3ccc(Nc4nc(N5CCOCC5)nc(N5CCOCC5)n4)cc3s2)cc1	CF NFkB block 56, KKLEB tox -50 (no result: EWS-Fli block)
Cc1ccc(Cc2c(-c3ccc(C)cc3)nc3c(C)cc(Br)cn23)cc1	none (no result: LGR2 inh)
O=C(COc1ccc(Cl)cc1Cl)NC(=S)N1CCCc2ccccc21	TWEAK-Fn14 inh 58
CC1(C)c2[nH]c3ccccc3c2C[C@H]2C(=O)N(Cc3cccc(F)c3)C(=O)N21	TWEAK-Fn14 inh 51
CCCNC(=O)[C@@H]1[C@@H](CO)[C@@H]2Cn3c(ccc(-c4ccccc4)c3=O)[C@H]1N2C(=O)C1CC1	none (no result: TWEAK-Fn14 inh, CF NFkB block, TROY signal inh, KKLEB tox)
Cc1c(C(=O)N/N=C/c2ccc(Cl)cc2)[nH]c2ccc(Cl)cc12	CF NFkB block 61.5, EWS-Fli block 59.5
Cc1ccc2[nH]c3c(c2c1)CCCC3NC(=O)CCl (stereo not given)	TWEAK-Fn14 inh 71, CF NFkB block 62, KKLEB tox -65 (no result: EWS-Fli block, LGR2 inh)
Cc1ccc(Sc2cc(NCCCO)c([N+](=O)[O-])c3nonc23)cc1	TWEAK-Fn14 inh 55
CC(=O)CC1=NC(C)(C)Cc2ccccc21	TROY signal inh 53
CCSc1ccccc1C(=O)n1nnc2ccccc21	TWEAK-Fn14 inh 72, CF NFkB block 61
Cc1ccc(S(=O)(=O)N(C)C[C@@H]2OCCCC[C@H](C)Oc3ccc(NC(=O)CCC(F)(F)F)cc3C(=O)N([C@@H](C)CO)C[C@H]2C)cc1	none (no result: TWEAK-Fn14 inh, CF NFkB block, TROY signal inh, KKLEB tox)
Cc1nn(-c2ccccn2)c2c1C(c1ccccc1Cl)C1=C(N2)c2ccccc2C1=O (stereo not given)	TWEAK-Fn14 inh 50.1 (no result: EWS-Fli block)
COc1cccc(-c2nc(NCC3CCCO3)c3ccccc3n2)c1O (stereo not given)	none (no result: EWS-Fli block, LGR2 inh)
CCc1ccc(S(=O)(=O)/N=C2\C=C(Nc3ccc(C(=O)O)cc3)C(=O)c3ccccc32)cc1	TWEAK-Fn14 inh 96, CF NFkB block 90, LGR2 inh 103
CC(C)NC(=O)Nc1ccc2c(c1)C(=O)N([C@H](C)CO)C[C@H](C)[C@@H](CN(C)C(=O)Nc1ccc(F)cc1)OCCCC[C@H](C)O2	none (no result: TWEAK-Fn14 inh, CF NFkB block, TROY signal inh, KKLEB tox)
COc1ccc(-c2cc3c(nn2)-c2ccccc2C3=O)cc1	TWEAK-Fn14 inh 92, TROY signal inh 59, KKLEB tox -50, LGR2 inh 94
CCCCCC[n+]1ccccc1/C=C/c1ccc(N(C)C)cc1	TWEAK-Fn14 inh 50.2, TROY signal inh 56.0
CCOC(=O)c1sc(=NC(=O)c2cccs2)n(C)c1C	none
Nc1nc(Cl)nc2ccc(Br)cc12	TWEAK-Fn14 inh 75, TROY signal inh 71
COn1c2c(c3c4no[n+]([O-])c4ccc31)CCCC2	none (no result: EWS-Fli block, LGR2 inh)
COc1ccc(S(=O)(=O)Nc2ccc3c(c2)n(C)c(=O)n3C)cc1OC	none (no result: EWS-Fli block)
COC(=O)c1c(-c2ccc3ccccc3c2)csc1NC(=O)Cc1ccc(OC)c(OC)c1	TWEAK-Fn14 inh 65 (no result: EWS-Fli block, LGR2 inh)
N#C[C@@H]1[C@H](c2ccc(C#CC3CC3)cc2)[C@@H](CO)N1S(=O)(=O)c1ccccc1	none (no result: TWEAK-Fn14 inh, CF NFkB block, TROY signal inh, KKLEB tox)

Screening results: PubChem BioAssay, several laboratories
